Assay in all cases: DAPPL (digital affinity profiling via proximity ligation, sequencing); 10 mM Tris-HCl pH 7.5, 50 mM NaCl, 1 mM DTT, 4% glycerol, room temperature, 30 min; GST-TFs on glutathione beads, 16-mer random dsDNA library, 0.1% formaldehyde crosslink after washing; high values mean tight binding
One experiment deals with T1, FLI1 (Homo sapiens, UniProt Q01543 1-452).
T1 sequence: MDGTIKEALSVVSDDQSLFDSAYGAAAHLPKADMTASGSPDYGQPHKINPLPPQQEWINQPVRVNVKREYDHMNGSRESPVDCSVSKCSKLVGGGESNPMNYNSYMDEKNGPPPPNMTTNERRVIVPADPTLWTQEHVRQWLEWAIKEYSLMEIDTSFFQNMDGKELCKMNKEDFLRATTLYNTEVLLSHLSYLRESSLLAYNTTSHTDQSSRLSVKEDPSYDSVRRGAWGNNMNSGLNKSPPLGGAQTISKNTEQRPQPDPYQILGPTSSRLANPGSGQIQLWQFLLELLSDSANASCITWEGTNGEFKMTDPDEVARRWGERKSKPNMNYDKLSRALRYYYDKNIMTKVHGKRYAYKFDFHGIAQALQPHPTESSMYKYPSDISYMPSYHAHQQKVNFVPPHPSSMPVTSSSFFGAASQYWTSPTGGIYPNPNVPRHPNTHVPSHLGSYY
To be noted: protein: recombinant; tags: N-terminal GST; dsDNA, one strand shown. Put shortly:
(§1)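 Sequencing on an Illumina NextSeq500 followed washing, crosslinking with 0.1% formaldehyde, proximity ligation (BsaI/T4 ligase, 1 h, 37 °C) and PCR amplification of pools that had been incubated for 30 min at room temperature with 200 nmole of a random double-stranded 16-mer DNA library in Tris/NaCl/DTT/glycerol buffer. Each pool held DNA-barcoded human transcription factors, expressed in yeast as GST fusions and captured on glutathione beads, plus a tag-only sample. Binding signal is a hexamer's read frequency for a factor divided by its frequency in the tag-only sample.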

The next experiment concerns the target T2, ELK1 (Homo sapiens, UniProt P19419 1-428).
T2 sequence: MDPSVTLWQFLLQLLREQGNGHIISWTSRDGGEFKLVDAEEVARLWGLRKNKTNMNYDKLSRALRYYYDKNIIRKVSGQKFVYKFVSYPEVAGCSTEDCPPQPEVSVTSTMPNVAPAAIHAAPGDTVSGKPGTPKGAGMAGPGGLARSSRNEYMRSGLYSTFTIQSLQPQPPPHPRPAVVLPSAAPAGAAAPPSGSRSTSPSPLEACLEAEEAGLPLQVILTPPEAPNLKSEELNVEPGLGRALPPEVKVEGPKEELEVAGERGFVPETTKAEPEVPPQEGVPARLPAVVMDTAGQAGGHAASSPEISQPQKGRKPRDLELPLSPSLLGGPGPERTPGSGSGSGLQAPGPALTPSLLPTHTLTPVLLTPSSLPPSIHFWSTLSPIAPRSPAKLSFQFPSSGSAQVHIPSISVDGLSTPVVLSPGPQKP
To be noted: protein: recombinant; tags: N-terminal GST; dsDNA, one strand shown. Put shortly: as §1

Another experiment addresses T3, GABPA (Homo sapiens, UniProt Q06546 1-454).
T3 sequence: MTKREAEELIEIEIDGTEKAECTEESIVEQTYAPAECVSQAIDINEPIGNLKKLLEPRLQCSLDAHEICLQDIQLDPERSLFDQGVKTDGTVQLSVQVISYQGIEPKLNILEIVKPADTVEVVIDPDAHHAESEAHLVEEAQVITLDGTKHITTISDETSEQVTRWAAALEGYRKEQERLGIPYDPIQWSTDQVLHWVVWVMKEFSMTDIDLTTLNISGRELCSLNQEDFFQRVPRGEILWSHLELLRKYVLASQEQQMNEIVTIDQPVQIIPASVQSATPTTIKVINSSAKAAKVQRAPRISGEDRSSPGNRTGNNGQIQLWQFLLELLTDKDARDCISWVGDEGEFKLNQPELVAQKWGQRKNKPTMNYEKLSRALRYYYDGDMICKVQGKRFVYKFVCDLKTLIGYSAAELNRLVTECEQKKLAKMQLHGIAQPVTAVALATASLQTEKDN
The note with it: protein: recombinant; tags: N-terminal GST; dsDNA, one strand shown. Put shortly: as §1

The target of another experiment is T4, ERG (Homo sapiens, UniProt P11308 1-479).
T4 sequence: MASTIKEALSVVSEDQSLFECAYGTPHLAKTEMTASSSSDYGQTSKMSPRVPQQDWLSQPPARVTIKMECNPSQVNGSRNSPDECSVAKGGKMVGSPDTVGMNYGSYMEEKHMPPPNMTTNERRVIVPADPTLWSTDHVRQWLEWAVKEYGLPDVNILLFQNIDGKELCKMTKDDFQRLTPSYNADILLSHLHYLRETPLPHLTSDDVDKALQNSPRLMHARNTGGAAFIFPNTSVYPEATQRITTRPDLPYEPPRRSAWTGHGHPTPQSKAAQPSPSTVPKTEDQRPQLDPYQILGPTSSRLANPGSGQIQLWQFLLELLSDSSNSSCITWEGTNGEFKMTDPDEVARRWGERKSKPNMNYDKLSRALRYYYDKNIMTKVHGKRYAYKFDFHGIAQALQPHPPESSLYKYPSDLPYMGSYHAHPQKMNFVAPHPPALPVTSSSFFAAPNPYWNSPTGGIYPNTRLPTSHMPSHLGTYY
The note with it: protein: recombinant; tags: N-terminal GST; dsDNA, one strand shown. Summed up: as §1

The target of a further experiment is ELF1 (Homo sapiens, UniProt P32519 1-619). The note with it: protein: recombinant; tags: N-terminal GST; dsDNA, one strand shown. Put shortly:
as §1

For the next experiment, the target named is T5, EHF (Homo sapiens, UniProt Q9NZC4 1-300).
T5 sequence: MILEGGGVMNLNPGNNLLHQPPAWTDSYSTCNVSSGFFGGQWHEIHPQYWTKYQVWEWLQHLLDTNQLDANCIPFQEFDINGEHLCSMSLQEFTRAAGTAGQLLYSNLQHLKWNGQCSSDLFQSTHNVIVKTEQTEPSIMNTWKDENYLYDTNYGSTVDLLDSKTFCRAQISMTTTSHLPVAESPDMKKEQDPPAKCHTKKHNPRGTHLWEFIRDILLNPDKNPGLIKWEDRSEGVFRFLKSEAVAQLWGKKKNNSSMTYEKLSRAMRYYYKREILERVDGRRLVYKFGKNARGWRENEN
The note with it: protein: recombinant; tags: N-terminal GST; dsDNA, one strand shown. Summed up:
as §1

Another experiment has as its target SPI1 (Homo sapiens, UniProt P17947 1-270). The note with it: protein: recombinant; tags: N-terminal GST; dsDNA, one strand shown. Summed up:
as §1

A further experiment has as its target T6, ELK3 (Homo sapiens, UniProt P41970 1-407).
T6 sequence: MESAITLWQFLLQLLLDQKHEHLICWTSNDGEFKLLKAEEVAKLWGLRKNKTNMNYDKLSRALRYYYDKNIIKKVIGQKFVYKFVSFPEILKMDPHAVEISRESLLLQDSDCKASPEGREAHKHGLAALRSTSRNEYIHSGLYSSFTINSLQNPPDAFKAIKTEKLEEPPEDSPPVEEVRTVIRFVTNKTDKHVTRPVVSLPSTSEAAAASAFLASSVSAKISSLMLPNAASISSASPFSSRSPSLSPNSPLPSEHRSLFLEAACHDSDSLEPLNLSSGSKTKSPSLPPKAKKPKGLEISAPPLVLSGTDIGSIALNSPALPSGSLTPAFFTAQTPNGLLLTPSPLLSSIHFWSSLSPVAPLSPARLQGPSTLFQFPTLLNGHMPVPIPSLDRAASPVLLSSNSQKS
The note with it: protein: recombinant; tags: N-terminal GST; dsDNA, one strand shown. Summed up:
as §1

A further experiment addresses T7, FEV (Homo sapiens, UniProt Q99581 1-238).
T7 sequence: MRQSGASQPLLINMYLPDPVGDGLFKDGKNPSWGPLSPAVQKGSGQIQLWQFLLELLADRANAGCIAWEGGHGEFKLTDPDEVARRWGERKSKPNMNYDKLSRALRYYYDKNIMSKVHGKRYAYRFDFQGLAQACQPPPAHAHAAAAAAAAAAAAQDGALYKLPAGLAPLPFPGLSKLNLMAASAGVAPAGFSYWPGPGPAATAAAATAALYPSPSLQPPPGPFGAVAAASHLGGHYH
The note with it: protein: recombinant; tags: N-terminal GST; dsDNA, one strand shown. Summed up:
as §1

For the next experiment, the target named is ETV5 (Homo sapiens, UniProt P41161 1-510). To be noted: protein: recombinant; tags: N-terminal GST; dsDNA, one strand shown. Summed up:
as §1

For another experiment, the target named is HSF1 (Homo sapiens, UniProt Q00613 1-529). To be noted: protein: recombinant; tags: N-terminal GST; chain copies: 3; dsDNA, one strand shown. Summed up:
as §1

A further experiment addresses T8, SPIC (Homo sapiens, UniProt Q8N5J4 1-248).
T8 sequence: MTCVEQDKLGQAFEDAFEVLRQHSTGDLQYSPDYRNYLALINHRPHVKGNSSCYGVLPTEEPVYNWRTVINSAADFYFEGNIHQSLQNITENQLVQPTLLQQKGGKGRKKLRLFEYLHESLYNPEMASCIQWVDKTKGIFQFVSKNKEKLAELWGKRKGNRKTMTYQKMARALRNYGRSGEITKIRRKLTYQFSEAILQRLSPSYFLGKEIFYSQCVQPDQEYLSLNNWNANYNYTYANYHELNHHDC
The note with it: protein: recombinant; tags: N-terminal GST; dsDNA, one strand shown. Summed up: as §1

In the next experiment the target is ELF4 (Homo sapiens, UniProt Q99607 1-663). To be noted: protein: recombinant; tags: N-terminal GST; dsDNA, one strand shown. Put shortly:
as §1

The target in another experiment is T9, ELK4 (Homo sapiens, UniProt P28324-2 1-405).
T9 sequence: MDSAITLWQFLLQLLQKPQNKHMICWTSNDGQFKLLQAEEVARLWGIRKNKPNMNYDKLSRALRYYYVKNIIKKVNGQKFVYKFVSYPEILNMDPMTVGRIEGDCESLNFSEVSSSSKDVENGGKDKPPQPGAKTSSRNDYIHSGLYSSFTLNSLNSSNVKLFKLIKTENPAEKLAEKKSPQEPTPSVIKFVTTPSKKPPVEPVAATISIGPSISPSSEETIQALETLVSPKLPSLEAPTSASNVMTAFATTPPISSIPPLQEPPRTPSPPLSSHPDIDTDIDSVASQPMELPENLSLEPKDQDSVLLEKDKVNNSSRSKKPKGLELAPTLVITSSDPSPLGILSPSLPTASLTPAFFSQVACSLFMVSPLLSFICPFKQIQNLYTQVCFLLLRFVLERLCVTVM
The note with it: protein: recombinant; tags: N-terminal GST; dsDNA, one strand shown. Put shortly: as §1

The target in another experiment is T10, ETV2 (Homo sapiens, UniProt O00321 1-342).
T10 sequence: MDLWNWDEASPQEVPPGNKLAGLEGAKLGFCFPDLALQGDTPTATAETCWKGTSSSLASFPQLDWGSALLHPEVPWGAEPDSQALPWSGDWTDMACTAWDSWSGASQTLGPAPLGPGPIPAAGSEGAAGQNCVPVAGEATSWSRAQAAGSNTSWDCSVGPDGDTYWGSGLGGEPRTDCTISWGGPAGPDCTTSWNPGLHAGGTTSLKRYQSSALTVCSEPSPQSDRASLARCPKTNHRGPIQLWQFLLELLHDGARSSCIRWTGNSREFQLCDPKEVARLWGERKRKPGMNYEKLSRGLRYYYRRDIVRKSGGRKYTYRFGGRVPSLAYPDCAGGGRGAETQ
To be noted: protein: recombinant; tags: N-terminal GST; dsDNA, one strand shown. Put shortly:
as §1

In the next experiment the target is T11, ELF3 (Homo sapiens, UniProt P78545 1-371).
T11 sequence: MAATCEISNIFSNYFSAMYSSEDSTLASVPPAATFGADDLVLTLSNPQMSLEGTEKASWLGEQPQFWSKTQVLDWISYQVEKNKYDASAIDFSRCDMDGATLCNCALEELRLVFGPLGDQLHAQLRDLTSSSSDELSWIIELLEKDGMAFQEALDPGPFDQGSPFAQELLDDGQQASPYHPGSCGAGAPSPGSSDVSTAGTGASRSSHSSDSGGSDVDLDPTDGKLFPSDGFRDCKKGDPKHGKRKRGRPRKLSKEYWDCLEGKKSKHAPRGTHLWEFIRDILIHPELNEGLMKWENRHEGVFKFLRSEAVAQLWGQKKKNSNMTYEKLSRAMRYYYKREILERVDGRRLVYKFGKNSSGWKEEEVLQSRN
The note with it: protein: recombinant; tags: N-terminal GST; dsDNA, one strand shown. Put shortly: as §1

For the next experiment, the target named is CRX (Homo sapiens, UniProt O43186 1-299). The note with it: protein: recombinant; tags: N-terminal GST; dsDNA, one strand shown. Put shortly:
as §1

A further experiment concerns the target ETV1 (Homo sapiens, UniProt P50549 1-477). To be noted: protein: recombinant; tags: N-terminal GST; dsDNA, one strand shown. Put shortly:
as §1

Chain of HSF1 (Q00613 whole entry): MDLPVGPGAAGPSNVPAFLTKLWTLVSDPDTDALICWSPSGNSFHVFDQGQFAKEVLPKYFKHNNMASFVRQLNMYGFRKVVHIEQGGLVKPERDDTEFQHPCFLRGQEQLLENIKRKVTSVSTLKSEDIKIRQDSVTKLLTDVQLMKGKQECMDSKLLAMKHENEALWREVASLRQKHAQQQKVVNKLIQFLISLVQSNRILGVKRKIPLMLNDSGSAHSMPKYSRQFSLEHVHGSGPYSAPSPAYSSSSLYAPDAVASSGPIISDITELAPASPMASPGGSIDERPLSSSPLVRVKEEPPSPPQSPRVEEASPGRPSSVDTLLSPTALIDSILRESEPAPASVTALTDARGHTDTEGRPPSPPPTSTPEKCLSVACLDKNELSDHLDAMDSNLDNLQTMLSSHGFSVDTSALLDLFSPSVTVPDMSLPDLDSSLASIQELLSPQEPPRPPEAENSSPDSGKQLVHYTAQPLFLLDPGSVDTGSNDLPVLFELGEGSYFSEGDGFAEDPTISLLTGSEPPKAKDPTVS
Chain of ETV5 (P41161 whole entry): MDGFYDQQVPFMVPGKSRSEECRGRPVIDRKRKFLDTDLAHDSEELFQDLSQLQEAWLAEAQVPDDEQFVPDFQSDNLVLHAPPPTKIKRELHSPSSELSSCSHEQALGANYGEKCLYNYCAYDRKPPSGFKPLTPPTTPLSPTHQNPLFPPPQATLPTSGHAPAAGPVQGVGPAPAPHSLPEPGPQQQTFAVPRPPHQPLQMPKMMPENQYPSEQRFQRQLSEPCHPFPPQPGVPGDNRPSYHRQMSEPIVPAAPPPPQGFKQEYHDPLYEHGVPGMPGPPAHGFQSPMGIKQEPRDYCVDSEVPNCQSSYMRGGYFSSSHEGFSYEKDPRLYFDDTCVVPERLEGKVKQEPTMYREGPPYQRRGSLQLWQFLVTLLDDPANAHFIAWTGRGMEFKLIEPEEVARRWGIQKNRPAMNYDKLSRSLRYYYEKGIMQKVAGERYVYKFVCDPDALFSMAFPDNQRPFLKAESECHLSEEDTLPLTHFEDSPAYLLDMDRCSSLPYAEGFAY
Chain of ELF4 (Q99607 whole entry): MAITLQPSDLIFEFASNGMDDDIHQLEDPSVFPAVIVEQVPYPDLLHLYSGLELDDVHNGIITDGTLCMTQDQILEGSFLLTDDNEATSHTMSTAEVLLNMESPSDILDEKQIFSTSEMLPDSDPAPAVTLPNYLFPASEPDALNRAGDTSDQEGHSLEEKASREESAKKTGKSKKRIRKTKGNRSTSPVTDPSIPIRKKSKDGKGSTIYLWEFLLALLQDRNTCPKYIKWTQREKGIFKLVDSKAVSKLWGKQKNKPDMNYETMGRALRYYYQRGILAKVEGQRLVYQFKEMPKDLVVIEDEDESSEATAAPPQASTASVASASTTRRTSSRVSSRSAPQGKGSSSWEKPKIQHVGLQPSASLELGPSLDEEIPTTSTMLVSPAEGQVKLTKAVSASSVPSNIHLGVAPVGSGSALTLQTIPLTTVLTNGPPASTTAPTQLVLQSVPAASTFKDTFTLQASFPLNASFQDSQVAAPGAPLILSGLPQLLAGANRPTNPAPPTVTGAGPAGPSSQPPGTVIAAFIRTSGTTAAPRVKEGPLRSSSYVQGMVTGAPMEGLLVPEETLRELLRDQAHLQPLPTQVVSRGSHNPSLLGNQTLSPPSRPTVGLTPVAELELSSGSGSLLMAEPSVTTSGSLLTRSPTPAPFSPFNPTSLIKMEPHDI
Chain of CRX (O43186 whole entry): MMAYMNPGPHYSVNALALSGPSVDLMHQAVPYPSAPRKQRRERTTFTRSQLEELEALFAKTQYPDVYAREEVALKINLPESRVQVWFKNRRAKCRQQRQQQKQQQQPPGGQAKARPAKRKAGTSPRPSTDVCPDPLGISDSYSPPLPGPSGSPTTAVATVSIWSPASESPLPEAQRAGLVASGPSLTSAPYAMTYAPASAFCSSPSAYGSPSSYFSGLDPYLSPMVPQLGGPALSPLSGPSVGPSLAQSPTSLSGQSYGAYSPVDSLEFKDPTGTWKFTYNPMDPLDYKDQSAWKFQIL
Chain of ETV1 (P50549 whole entry): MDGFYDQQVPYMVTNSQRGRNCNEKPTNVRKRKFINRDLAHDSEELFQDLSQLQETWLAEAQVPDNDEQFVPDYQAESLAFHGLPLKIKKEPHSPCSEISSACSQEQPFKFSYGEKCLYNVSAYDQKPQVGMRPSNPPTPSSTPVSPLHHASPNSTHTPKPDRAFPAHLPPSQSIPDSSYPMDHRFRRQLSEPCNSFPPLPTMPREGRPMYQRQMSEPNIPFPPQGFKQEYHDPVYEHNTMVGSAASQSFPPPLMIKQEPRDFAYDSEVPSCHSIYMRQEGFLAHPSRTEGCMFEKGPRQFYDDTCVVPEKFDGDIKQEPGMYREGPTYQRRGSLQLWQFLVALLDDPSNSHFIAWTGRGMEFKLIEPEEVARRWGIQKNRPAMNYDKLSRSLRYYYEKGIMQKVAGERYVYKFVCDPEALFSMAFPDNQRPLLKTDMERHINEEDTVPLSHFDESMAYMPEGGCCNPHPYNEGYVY
Chain of ELF1 (P32519 whole entry): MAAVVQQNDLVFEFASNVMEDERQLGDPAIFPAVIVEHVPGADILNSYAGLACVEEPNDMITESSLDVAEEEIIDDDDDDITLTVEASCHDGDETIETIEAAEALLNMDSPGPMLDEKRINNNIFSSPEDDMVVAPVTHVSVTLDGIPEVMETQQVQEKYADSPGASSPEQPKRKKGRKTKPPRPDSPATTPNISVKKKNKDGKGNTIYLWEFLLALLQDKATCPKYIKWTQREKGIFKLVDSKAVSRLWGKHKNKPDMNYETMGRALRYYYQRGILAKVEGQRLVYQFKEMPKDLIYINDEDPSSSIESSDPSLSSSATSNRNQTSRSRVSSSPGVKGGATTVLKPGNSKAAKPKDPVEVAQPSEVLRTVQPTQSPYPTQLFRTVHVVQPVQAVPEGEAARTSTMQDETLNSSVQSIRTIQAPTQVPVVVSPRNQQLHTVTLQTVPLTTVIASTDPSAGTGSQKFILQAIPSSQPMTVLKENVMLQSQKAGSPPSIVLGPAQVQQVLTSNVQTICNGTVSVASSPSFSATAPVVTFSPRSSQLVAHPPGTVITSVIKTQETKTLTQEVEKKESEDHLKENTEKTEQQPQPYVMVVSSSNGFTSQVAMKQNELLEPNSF

Take TACTGA: the binding signal in the experiment with FLI1 is 1.03 fold enrichment (6-mer frequency, TF over GST control); in the experiment with ELK1, 1.08 fold enrichment (6-mer frequency, TF over GST control); with GABPA, 1.06 fold enrichment (6-mer frequency, TF over GST control); with ERG, 1.03 fold enrichment (6-mer frequency, TF over GST control); with ELF1 it was 1.13 fold enrichment (6-mer frequency, TF over GST control); with EHF it was 1.13 fold enrichment (6-mer frequency, TF over GST control). Further, the binding signal with SPI1 was 1.02 fold enrichment (6-mer frequency, TF over GST control); with ELK3, 1.09 fold enrichment (6-mer frequency, TF over GST control); with FEV, 1.03 fold enrichment (6-mer frequency, TF over GST control); with ETV5, 1.13 fold enrichment (6-mer frequency, TF over GST control); with HSF1, 1.07 fold enrichment (6-mer frequency, TF over GST control); in the experiment with SPIC, 1.03 fold enrichment (6-mer frequency, TF over GST control). The binding signal was 1.11 fold enrichment (6-mer frequency, TF over GST control) with ELF4; 1.32 fold enrichment (6-mer frequency, TF over GST control) with ELK4; 1.12 fold enrichment (6-mer frequency, TF over GST control) with ETV2; 1.2 fold enrichment (6-mer frequency, TF over GST control) in the experiment with ELF3; 1.2 fold enrichment (6-mer frequency, TF over GST control) in the experiment with CRX; 1.02 fold enrichment (6-mer frequency, TF over GST control) with ETV1.

These data come from article PMC7862700, “An all-to-all approach to the identification of sequence-specific readers for epigenetic DNA modifications on cytosine”.
